# Screening results from PubChem.
# Sampled rows, rich in hits. Any-hit rate of the full collection: about 2.2%.
# TRAIL sens C8: viability loss with TRAIL in NB7+C8 cells, primary screen, TRAIL sensitizer project, cell-based, ATPlite luminescence; inhibition (viability loss, TRAIL sensitization), % at 10 µM; 360,000 compounds, 1% hits; AID 624354, 2012;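 active = compounds causing at least 50% loss of cell viability in the single-dose screen, relative to plate controls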
# KKLEB cytotox: cytotoxicity in KKLEB CF airway cells, primary screen, cytotoxicity control for CF NF-kB inhibitor project, cell-based, uHTS, fluorescence assay plates | 360,000 compounds, 0.36% hits | KKLEB CF airway cells viability, ATPlite luminescence, overnight; active compounds read low; cells stimulated with P. aeruginosa culture filtrate | activity change (cytotoxicity), % at 5 µM;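 active = corrected activity change at or below -50% at 5 µM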
# HIF-2a block: HIF-2a reporter inhibitors, primary screen, luminescence, 786-0 RCC cells | 786-0 RCC cells HIF-2a reporter, luciferase luminescence, overnight | inhibition, % at 18.8 µM | 360,000 compounds, 0.72% hits | AID 624352, 2012;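 active = inhibition of the luminescence signal of 40% or more relative to plate controls, in a single-dose primary screen at 18.75 µM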
# iPSC survival up: enhancers of single-cell hiPSC survival, primary screen, ATPlite luminescence. 100% = ROCK inhibitor wells, 0% = DMSO. survival enhancement, % at 20 µM. 360,000 compounds, 0.044% hits. AID 602274, 2012; in the data active = survival enhancement above about 18%;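 note: cells exposed to compounds for 16 hours before the ATP read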
# PPC-1+TRAIL kill: compounds killing PPC-1 cancer cells with TRAIL present, primary screen, TRAIL potentiator project, ATPLite luminescence, uHTS | PPC-1 cells + TRAIL, ATPLite viability luminescence | cell killing (% activity), % at 4 µM or 5 µM | 220,000 compounds, 0.41% hits;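 active = cell killing above 50% in the first pass at 4 µM, then a duplicate retest at 5 µM averaging 50% or more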;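 note: plate controls were cells with TRAIL plus DMSO for no effect and medium-only wells lacking cells for full effect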
# CF NFkB inh: inhibitors of PAF-induced NF-kB signaling, primary screen, cell-based, GFP fluorescence, uHTS; AID 588850, 2011; inhibition, % at 5 µM; 360,000 compounds, 0.86% hits; KKLEB NF-kB-GFP reporter, GFP fluorescence overnight;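 active = at least 50% inhibition at 5 µM, scaled per plate between neutral and stimulator controls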;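 note: PAF is a Pseudomonas aeruginosa culture filtrate used as stimulus; plate controls were PAF-stimulated DMSO wells for no effect and unstimulated DMSO wells for full effect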
# PPC-1 tox: cytotoxicity in PPC-1 cells, confirmation, cytotoxicity control for TRAIL apoptosis potentiator project, cell-based, ATP content luminescence | cytotoxicity, % at 5 µM | AID 1447, 2008 | PPC-1 viability, ATPlite luminescence, overnight | shares compounds with PPC-1+TRAIL kill | 1,200 compounds, 50% hits;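 active = reconfirmed compounds whose average cytotoxicity reaches 50% or more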;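 note: 0% = DMSO-treated cells and 100% = wells holding medium but no cells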
# The depositor's hits bear a star; . = no result given.
SMILES,TRAIL sens C8,KKLEB cytotox,HIF-2a block,iPSC survival up,PPC-1+TRAIL kill,CF NFkB inh,PPC-1 tox
Cc1cc(N2CCC(C)CC2)nc(-c2ccccc2O)n1,5.2,5.4,1.6,-0.8,-3.2,1.6,.
Cc1csc(NC(=O)c2cc3c(s2)CCCC3)n1,77.6*,-28.7,-3.3,-5.6,66.5*,-5.2,69.4*
Cc1cc(OC(=O)c2cccc(Br)c2)c([N+](=O)[O-])c(=O)[nH]1,-5.8,10.8,8.6,5.6,.,-10.8,.
Cc1ccc2nc(-c3ccc(NC(=O)COC(=O)c4cncc(Br)c4)cc3)sc2c1,70.3*,-17.9,-140.3,-3.7,50.2*,-21.3,48.9
CCn1c(=O)n(CC)c2cc(N3CCCC3)c(NC(=O)c3ccc(C)cc3)cc21,12.7,15.5,-5.9,1.6,.,-10.6,.
CC(=O)N1c2ccc(S(=O)(=O)NCCC(=O)Nc3ccc(C)c(F)c3)cc2CC1C (configuration not stated),-4.8,3.4,5.8,0.3,.,-5.3,.
CCc1nnc(NC(=O)CSc2nc(C)cc(C)c2C#N)s1,72.7*,-8.3,-214.8,-1.0,74.0*,-26.8,73.6*
Cc1ccc(N/C(N)=N/c2nc(C)cc(N3CCCCC3)n2)c(C)c1,39.7,-21.6,-32.1,-2.1,20.4,20.0,21.6
Cc1cccc(N(C)C(=O)CCS(=O)(=O)c2cc3c(cc2Cl)NC(=O)CO3)c1,-15.5,14.4,17.8,-0.3,.,-6.1,.
CCOC(=O)CSc1ccc(C(=O)NCCCN2CCOCC2)cc1[N+](=O)[O-],-7.6,2.3,5.9,0.7,.,-0.6,.
CS(=O)(=O)c1ccc(C(=O)OCC(=O)N2CCOCC2)cc1[N+](=O)[O-],-5.0,-6.8,5.8,5.0,.,42.9,.
CCc1nnc(NC(=O)CSc2nc3c(cc2C#N)CCC3)s1,64.0*,-19.1,-129.4,-4.4,65.3*,2.2,69.3*
CCC(=O)Nc1cccc(-c2cn3ccsc3n2)c1,11.0,4.1,-79.4,2.4,-2.4,-5.3,8.6
COc1cccc(/C=N/NC(=O)C(c2ccncc2)N2CCOCC2)c1 (configuration not stated),-3.6,0.2,13.6,0.3,10.8,-4.9,.
Cc1ccc(S(=O)(=O)Nc2ccccc2-c2ccccc2NS(=O)(=O)c2ccc(C)cc2)cc1,0.1,14.3,12.7,-0.1,18.0,30.6,.
O=C(CCNS(=O)(=O)/C=C/c1ccccc1)NCCc1c[nH]c2ccccc12,-5.4,3.5,10.1,-0.5,.,6.2,.
CCOC(=O)c1c(/N=C/C2=C(O)CC(C)(C)CC2=O)sc2c1CCCC2,8.9,8.7,1.9,1.4,5.7,0.7,.
COc1ccc(C(=O)Sc2nncc3ccccc23)cc1,0.7,-6.1,2.3,-0.5,9.9,1.4,6.9
Cc1cc(=O)[nH]c(N=N/C(=N/Nc2ccc(O)cc2)c2ccccc2)n1,-0.1,0.0,-100.2,1.8,11.8,5.2,1.6
C/C(=N\Nc1nc2ccccc2[nH]1)c1ccc(N2CCOCC2)cc1,72.8*,-47.1,-204.2,-0.8,71.1*,9.0,71.2*
Cc1cnc(NC(=O)c2cc3c(s2)CCCC3)s1,92.5*,-51.0*,-12.6,-5.1,72.0*,-6.4,70.1*
O=C(Nc1cc(S(=O)(=O)Nc2ccc(Cl)cc2)ccc1O)c1ccc(S(=O)(=O)N2CCCCCC2)cc1,-4.8,-0.7,15.8,1.2,11.5,-1.7,.
O=C(NC(=S)Nc1ccccc1[N+](=O)[O-])c1ccccc1,19.8,-1.2,-312.4,-0.2,5.2,-8.9,.
CNS(=O)(=O)c1cccc(C(=O)OCC(=O)Nc2ccc(-c3nc4ccc(C)cc4s3)cc2)c1,75.4*,-19.2,-182.6,-2.4,38.6,-40.9,48.5
O=C(/C=C/c1ccccc1)c1c[nH]c2ccccc12,57.6*,-41.7,-233.2,-0.6,61.0*,4.8,66.1*
SMILES,TRAIL sens C8,KKLEB cytotox,HIF-2a block,iPSC survival up,PPC-1+TRAIL kill,CF NFkB inh,PPC-1 tox
O=S1(=O)c2cccc3cccc(c23)N1Cc1ccc(-c2nnco2)cc1,8.5,1.4,5.6,-1.1,0.8,2.6,3.7
CSc1ncc(Cl)c(C(=O)Nc2nnc(SC/C=C/c3ccccc3)s2)n1,-10.8,11.2,7.4,-2.4,13.9,-8.2,.
CCOC(=O)c1[nH]c2ccc(F)cc2c1NC(=O)C1=COCCO1,-3.9,-2.1,4.2,4.2,-0.7,-6.5,-6.9
Cc1csc(NC(=O)c2ccc(N3CCCC3=O)cc2)n1,70.6*,0.8,33.3,-2.7,56.0*,19.7,53.4*
CSCCC(C(=O)NC1CCCC1)n1c(-c2ccncc2)nc2ccccc21 (configuration not stated),10.2,.,-8.8,.,.,.,.
O=C1c2ccccc2C(=O)C1c1ccncc1,56.6*,12.5,-60.2,-3.8,59.3*,-0.8,57.8*
Cc1nnc(SCc2cnc(-c3ccc(C(C)C)cc3)s2)n1C,88.3*,-65.4*,-50.8,-5.7,90.7*,-7.6,90.6*
CCOC(=O)c1ccc(NC(=O)Nc2nc3ccccc3s2)cc1,2.9,4.7,2.5,1.6,.,3.5,.
Cc1ccc(N(C(=O)c2snc(C(N)=O)c2N)C(C(=O)NC2CCCC2)c2ccc(C)o2)cc1 (configuration not stated),8.0,10.0,14.6,0.4,.,11.1,.
O=C(Nc1cccnc1Cl)c1ccc2c(Cl)c3c(nc2c1)CCC3,75.7*,-26.2,-104.1,-3.7,63.0*,-25.8,64.9*
CCc1ccc(-c2ccc(SCC(=O)NCC3CCCO3)nn2)cc1 (configuration not stated),59.0*,-8.7,-181.7,-0.8,45.9,10.1,49.2
CC(=O)OCCNc1cc(N2CCN(C)CC2)c2noc3c2c1C(=O)c1ccccc1-3,1.6,-1.7,-5.0,-3.3,-0.8,-165.4,.
Cc1csc(NC(=O)c2cc3c(s2)CCCCC3)n1,91.5*,-63.1*,27.4,-3.2,84.8*,9.0,82.1*
Cc1ccc(NNC(=O)C(O)(c2cccc(C(F)(F)F)c2)c2cccc(C(F)(F)F)c2)cc1,24.9,5.9,5.9,-0.1,-8.1,-13.8,.
Cc1cccc(/C=N/Nc2nncc3ccccc23)c1,78.9*,-35.1,-154.9,-0.9,77.1*,-29.2,77.0*
CC(=O)Nc1ccc(C2C(=O)c3ccccc3C2=O)cc1,61.6*,5.8,-131.3,-0.5,53.2*,-10.8,54.3*
Cc1ccc(-c2nc(N/N=C/c3ccncc3)c3ccccc3n2)cc1,91.6*,-95.3*,-173.9,-5.8,97.7*,-28.0,97.6*
CCSc1ccc(-c2ccc(C)cc2)nn1,57.0*,-15.0,-232.3,-0.9,50.4*,-0.2,51.0*
C=CCn1c(N)cc(=O)nc1SC(C)C(=O)Nc1cccc2ccccc12 (configuration not stated),-2.5,-4.1,14.1,-0.1,14.8,2.4,4.2
CCOc1ccc(NC(=O)C2CCN(S(=O)(=O)c3ccc4c(c3)C(C)(C)C(=O)N4C)CC2)cc1,4.2,-11.4,15.5,0.8,.,-1.5,.
CC(=O)Nc1nc(COc2ccc3ccccc3c2)cs1,5.2,-19.1,-253.9,1.2,21.8,-0.9,.
